Screening results (PubChem)
Only some compounds are listed: those with a hit (about 7.9% of all), similar ones and a draw of the others.
KB-3-1 cytotox: qHTS assay for MDR1-selective chemotherapeutics: Primary screen using the parental adenocarcinoma cell KB-3-1; AID 1347075, 2019; Potency, µM (top dose mostly 46.1 µM), most hits filed as cytotoxic; 1.4% of 400,000 active; KB-3-1 viability, CellTiter-Glo ATP luminescence, 72 h; also: % is scaled to controls: 0 for no effect and ±100 for the full control effect; nearly all actives have a fitted effect of over 60% in size
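KB-3-1 parental drug-naive adenocarcinoma cells in DMEM/10% FBS, incubated 72 h at 37 C with pin-transferred compounds across a concentration series. Viability by CellTiter-Glo luminescence; concentration-response curves fitted after normalization.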
KB-V1 MDR tox: qHTS assay for MDR1-selective chemotherapeutics: Primary screen using the drug-selected MDR subline cells KB-V1; AID 1347076, 2019; 3.4% of 400,000 active; Potency, µM (top dose mostly 46.1 µM), actives largely listed as cytotoxic; KB-V1 MDR cells viability, CellTiter-Glo, 72 h; also: % is scaled to controls: 0 for no effect and ±100 for the full control effect; nearly all actives have a fitted effect of over 60% in size
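KB-V1, DMEM (no phenol red) + 10% FBS; cpd pin-transferred, titration series; 72 h, 37 degrees C; CellTiter-Glo, luminescence. Data normalized, curve-fit.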
HT1080 IDH1KD tx: qHTS for induction of synthetic lethality in tumor cells producing 2HG: qHTS for the HT-1080-IDH1KD cell line; AID 686971, 2013; HT-1080 IDH1 knockdown viability, ATP luminescence, 48 h; Potency, µM (top dose mostly 46.1 µM), for inactives: at the top dose activity, negative = toxicity, actives largely listed as cytotoxic; 2% of 360,000 active;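 also: 0% = DMSO wells and -100% = cell-free medium wells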
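Using the IDH1-knockdown HT-1080 line run in the same batch and compound series as the NT line, viability after 48 h at 37 °C was determined by CellTiter-Glo luminescence and expressed as % activity.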
HT1080NT lethal: qHTS for induction of synthetic lethality in tumor cells producing 2HG: qHTS for the HT-1080-NT fibrosarcoma cell line. HT-1080-NT fibrosarcoma viability, CellTiter-Glo ATP luminescence, 48 h. Potency, µM (doses to about 46.1 µM), without a hit: top-dose activity, negative = less viability, hits mostly cytotoxic. 1.6% of 360,000 active. AID 686970, 2013;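 also: NT is the 2HG producing partner of a matched IDH1 knockdown line; 0% = DMSO-treated cells and -100% = media-only wells without cells; nearly all actives have a fitted effect of over 55% in size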
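Viability by CellTiter-Glo luminescence after 48 h compound exposure at 37C of HT-1080-NT cells (750/well, RPMI, 5% FBS). % activity scaled between DMSO wells and medium-only wells, then curve-fitted and categorized by curve class.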
MCF10A rereplic: A quantitative high throughput screen for small molecules that induce DNA re-replication in MCF 10a normal breast cells | MCF 10A DNA re-replication, Hoechst nuclear intensity, 48 h | AID 624296, 2012 | Potency, µM (series often up to 46.1 µM), for the others: at the top dose activity, positive = re-replication, usual class: activators | 2.9% of 350,000 active; also: % of control where 0% means no effect; nearly all actives have a fitted effect of over 50% in size
SW480 rerep: A quantitative high throughput screen for small molecules that induce DNA re-replication in SW480 colon adenocarcinoma cells; SW480 DNA re-replication, Hoechst DNA content imaging, 48 h; Potency, µM (doses to about 46.1 µM), for the others: at the top dose re-replication activation, usual class: activators; 1.8% of 340,000 active; AID 624297, 2012; also: % of control where 0% means no effect; nearly all actives have a fitted effect of over 55% in size
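250 cells/well; 23 nL cpd via pin tool; 48 hr, 37 C, 5% CO2; Hoechst 40 min; imager read of total nuclear intensity, ex 405/em 500-530 nm.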
An asterisk follows results filed as active; i = inactive; u = inconclusive; x = no result given; [ ] = another dose, or the depositor's remark. Calls follow the shape of the dose curve; as a rule, active = well fitted curve in the direction sought with a large enough effect; inconclusive = small, poorly fitted or top-dose-only effect, or another doubt; inactive = no such curve, though single readings can be large; an effect the other way counts as inactive or inconclusive. Potency is read from the fitted curve at half-maximal effect.

SMILES	KB-3-1 cytotox	KB-V1 MDR tox	HT1080 IDH1KD tx	HT1080NT lethal	MCF10A rereplic	SW480 rerep
Cc1ccc(-n2c(Cl)c(Cl)nc(Cl)c2=O)cc1	u	i	2.9µM*	2.6µM*	1.8µM*	8.2µM*
Cc1nc2cccnc2n1C1CCN(S(=O)(=O)N(C)C)CC1	i	i	x	x	x	x
CCCCc1nc2ccccc2c(NC(=O)CN2CCCC2)c1CCC	i	i	0%	0%	-2%	-6%
COc1ccc(NC(=O)CSc2nc3sc(C)c(C)c3c(=O)n2Cc2ccco2)cc1	i	u	u	0%	15µM*	u
CC(C)(C)n1nnnc1C(c1cc2ccccc2o1)N(Cc1ccccc1)Cc1ccccc1 (configuration not stated)	u	21µM*	u	-9%	x	x
Cc1ccc(NC(=O)CCC(=O)NNC(=S)Nc2ccccc2)c(C)c1	i	i	0%	7%	-2%	0%
CCCC(C(=O)NC(C)(C)C)N(Cc1ccc(F)cc1)C(=O)c1snc(C(N)=O)c1N (configuration not stated)	i	u	-8%	-2%	4%	-2%
Cc1ccc(S(=O)(=O)Oc2ccccc2-c2ccccc2)cc1	u	u	16µM*	u	12µM*	12µM*
CCn1c(SCC(=O)N/N=C/C(C)=C\c2ccco2)nnc1-c1ccccc1	i	i	-13%	-9%	u	-3%
Cc1cc(-c2ccc(N=Nc3ccc4c(S(=O)(=O)O)cc(S(=O)(=O)O)c(N)c4c3O)c(C)c2)ccc1N=Nc1ccc2c(S(=O)(=O)O)cc(S(=O)(=O)O)c(N)c2c1O	x	x	x	x	-7%	-2%
Cc1ccccc1OCC(=O)N/N=C/c1cccc(Oc2ccc([N+](=O)[O-])cc2[N+](=O)[O-])c1	u	u	-21%	-3%	19%	u
CC(C)CC(=O)N1CCN(S(=O)(=O)c2ccc3ccccc3c2)CC1	u	7.3µM*	-14%	-16%	6%	4%
CCN(CC)C(c1ccc(C)cc1)c1nnnn1C1CCCCC1 (configuration not stated)	u	13µM*	0%	3%	u	9%
CCc1ccc(CN(C)C(=O)c2cc(COc3cc(C)c(Cl)c(C)c3)on2)nc1	i	i	u	u	23µM*	-4%
Cc1c(O)cc2c(c1O)C(=O)CC(c1ccccc1)O2 (configuration not stated)	u	i	23µM*	u	u	7%
COc1ccccc1OCCn1c(=O)sc2ccccc21	i	15µM*	-12%	3%	11%	4%
CCOc1ccc(NC(=O)CN(C)Cc2ccc3c(c2)OCO3)cc1S(=O)(=O)N1CCCC1	i	i	5%	0%	15%	-42%
O=C(NCCc1ccc(Cl)cc1)c1nnc(Cc2ccc(F)cc2)o1	i	i	x	x	x	x
C=CCOc1ccc(C2NC(=S)NC(C)=C2C(=O)c2ccccc2)cc1OC (configuration not stated)	i	i	-4%	-8%	3%	12%
COc1ccc2c(c1)c(N1CCCC1=O)c(C(=O)Nc1ccc(Cl)cc1C)n2C	i	i	x	x	x	x
Oc1cc2c(cc1O)C(c1ccccc1)CNCC2 (configuration not stated)	i	i	-23%	-30%	-17%	12%
CC1=CC(C)(C)Nc2ccc(OS(=O)(=O)c3ccc(C)cc3)cc21	i	15µM*	-18%	0%	u	-6%
C(=N\NC1=Nc2cccc3cccc1c23)/c1cccnc1	i	16µM*	-13%	-18%	u	0%
COc1ccc(C(=O)/C=C/C(=O)N(Cc2ccccc2OC)C(C(=O)NC2CCCCC2)c2ccncc2)c(O)c1 (configuration not stated)	u	u	u	u	u	11%
